Among the data in PubChem BioAssay (NCI) are growth values, retold here.

About 83,000 compounds went through this panel and 20% of them were active in at least one assay; those are over-represented in the sample as a whole.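 Method: cells in 96-well plates; compound added at one concentration; 48 h incubation; percent growth measured; values under 10 scored active.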 Values without a mark were called inactive. The source made the active and inactive calls.

Test systems include DU-145 prostate; K-562 leukemia; MALME-3M melanoma; MDA-MB-231 breast; RXF 393 renal; SF-268 CNS; SF-295 CNS; SF-539 CNS; UACC-257 melanoma; M14 melanoma; HCT-15 colon; HT29 colon; SNB-75 CNS; SNB-19 CNS; U251 CNS; PC-3 prostate; SK-MEL-5 melanoma; UACC-62 melanoma; LOX IMVI melanoma; SK-MEL-28 melanoma.
Holding throughout (test): NCI-60 one-dose screen, 48 h (100 = growth as untreated, 0 = no growth, -100 = all killed)
Holding throughout (settings): 10 µM

As for `COc1cc(-c2nc3ccc(C)cc3[nH]2)ccc1OCC(=O)N=Nc1c(O)[nH]c2ccccc12`, the growth in the experiment on DU-145 prostate was 2.84% (active); in the experiment on K-562 leukemia, -62.9% (active); in the experiment with MALME-3M melanoma, -68.8% (active); in the experiment with MDA-MB-231 breast it was -81.2% (active); in the experiment with RXF 393 renal, -9.89% (active); with SF-268 CNS it was -35.6% (active). Also, the growth in the experiment on SF-295 CNS is -52.8% (active); in the experiment on SF-539 CNS it was -88.5% (active); in the experiment with UACC-257 melanoma it was 13.8%; with M14 melanoma, -72.8% (active); in the experiment on HCT-15 colon it was 52.7%; in the experiment on HT29 colon it was -77.1% (active). For the same compound, the growth is -34.8% (active) with SNB-75 CNS; -75.2% (active) with SNB-19 CNS; -96.3% (active) with U251 CNS; -63.8% (active) with PC-3 prostate; 29.1% in the experiment on SK-MEL-5 melanoma; -83.1% (active) with UACC-62 melanoma. Also, the values for the growth with LOX IMVI melanoma and in the experiment with SK-MEL-28 melanoma were -97.7% (active) and -77.5% (active), respectively.
In the case of `COc1ccc(CSc2nc3cc(OC)c(OC)cc3c(=O)n2-c2ccc(OC)cc2OC)cc1`, the growth is 97.7% with DU-145 prostate; 87.1% in the experiment on K-562 leukemia; 82.6% in the experiment with MALME-3M melanoma; 75.4% with MDA-MB-231 breast; 75.5% in the experiment with RXF 393 renal; 86.4% with SF-268 CNS. In addition, the growth in the experiment on SF-295 CNS is 89.6%; in the experiment on SF-539 CNS, 96.8%; with UACC-257 melanoma, 93.4%; in the experiment on M14 melanoma, 97%; in the experiment with HCT-15 colon, 80.6%; in the experiment on HT29 colon, 88%. The growth in the experiment with SNB-75 CNS was 90.3%; in the experiment with SNB-19 CNS it was 79.6%; in the experiment with U251 CNS it was 85.9%; in the experiment with PC-3 prostate, 55.6%; with SK-MEL-5 melanoma, 80.5%; with UACC-62 melanoma, 80.2%. Also, the growth in the experiment with LOX IMVI melanoma was 83.4%; with SK-MEL-28 melanoma, 102%.
As to `COc1cc2nc(Sc3sc(N)nc3C)n(-c3ccc(Oc4ccccc4)cc3)c(=O)c2cc1OC`, the growth with DU-145 prostate was 98.3%; with K-562 leukemia it was 78.6%; in the experiment with MALME-3M melanoma, 98.3%; with MDA-MB-231 breast, 90.1%; in the experiment with RXF 393 renal, 85.9%; in the experiment on SF-268 CNS, 102%. Also, the growth was 85.4% in the experiment with SF-295 CNS; 81.3% with SF-539 CNS; 89.7% in the experiment with UACC-257 melanoma; 81.6% in the experiment with M14 melanoma; 79.9% in the experiment on HCT-15 colon; 75% in the experiment on HT29 colon. Also, the growth was 86.7% with SNB-75 CNS; 105% with SNB-19 CNS; 87.6% in the experiment with U251 CNS; 65.2% with PC-3 prostate; 76.8% in the experiment with SK-MEL-5 melanoma; 81.4% with UACC-62 melanoma. The growth was 78.3% in the experiment with LOX IMVI melanoma and 97.9% with SK-MEL-28 melanoma.
In the case of `O=C/C=C/c1ccc([N+](=O)[O-])cc1Cl`, the growth in the experiment with DU-145 prostate is 99.9%; in the experiment with K-562 leukemia it was 63.7%; with MALME-3M melanoma, 95.1%; with MDA-MB-231 breast, 122%; in the experiment with RXF 393 renal, 107%; in the experiment on SF-268 CNS, 93.1%. In addition, the growth with SF-295 CNS is 107%; in the experiment with SF-539 CNS it was 96.8%; in the experiment with UACC-257 melanoma, 91.6%; in the experiment on M14 melanoma it was 90.8%; in the experiment with HCT-15 colon it was 98%; in the experiment on HT29 colon, 97.4%. For the same compound, the growth in the experiment with SNB-75 CNS is 101%; with SNB-19 CNS, 105%; in the experiment with U251 CNS, 100%; with PC-3 prostate it was 86.6%; in the experiment on SK-MEL-5 melanoma, 100%; in the experiment with UACC-62 melanoma, 96.5%. Besides, the results for the growth in the experiment on LOX IMVI melanoma and in the experiment with SK-MEL-28 melanoma were 47.8% and 102%, respectively.
Regarding `CCOC(=O)[C@@H](Cc1ccccc1)NC(=O)c1[nH]c2ccc(Cl)cc2c(=O)c1C`, the growth in the experiment with DU-145 prostate was 113%; in the experiment with K-562 leukemia, 86.5%; in the experiment with MALME-3M melanoma, 107%; in the experiment with MDA-MB-231 breast, 106%; in the experiment on RXF 393 renal, 98.5%; in the experiment on SF-268 CNS, 99.7%. For the same compound, the growth was 97.4% in the experiment with SF-295 CNS; 101% in the experiment with SF-539 CNS; 81.7% with UACC-257 melanoma; 97.1% in the experiment on M14 melanoma; 40.7% in the experiment on HCT-15 colon; 91.7% in the experiment with HT29 colon. Besides, the growth in the experiment on SNB-75 CNS was 95.9%; in the experiment with SNB-19 CNS it was 94.3%; in the experiment with U251 CNS, 71.7%; in the experiment with PC-3 prostate, 80.7%; in the experiment on SK-MEL-5 melanoma it was 81.6%; in the experiment on UACC-62 melanoma, 86.6%. In addition, the growth in the experiment on LOX IMVI melanoma is 95.8%; with SK-MEL-28 melanoma it was 104%.
For the compound `C=C[C@]1(C)C=C2C(=O)[C@@]3(O)OC(=O)[C@@]4(CCCC(C)(C)[C@H]34)[C@@]2(O)CC1`, the growth in the experiment on DU-145 prostate is -99.4% (active); in the experiment with K-562 leukemia, 1.73% (active); with MALME-3M melanoma, -69.6% (active); with MDA-MB-231 breast, -71.9% (active); in the experiment on RXF 393 renal, -97.4% (active); with SF-268 CNS, -66.7% (active). Moreover, the growth with SF-295 CNS is -17.2% (active); in the experiment with SF-539 CNS, -97.6% (active); in the experiment with UACC-257 melanoma, -93% (active); in the experiment with M14 melanoma it was -89% (active); with HCT-15 colon, -30.5% (active); in the experiment on HT29 colon, -2.72% (active). Moreover, the growth is -78.8% (active) in the experiment on SNB-75 CNS; 26.5% in the experiment with SNB-19 CNS; -94% (active) in the experiment on U251 CNS; -74.7% (active) in the experiment on PC-3 prostate; -99.1% (active) with SK-MEL-5 melanoma; -87.2% (active) with UACC-62 melanoma. The growth with LOX IMVI melanoma is -96.7% (active); with SK-MEL-28 melanoma, -98.8% (active).
As for `CCOC(=O)/C(C#N)=C(/C)C1CC1`, the growth was 108% with DU-145 prostate; 117% in the experiment on K-562 leukemia; 109% in the experiment with MALME-3M melanoma; 117% in the experiment on MDA-MB-231 breast; 94.9% in the experiment on RXF 393 renal; 107% with SF-268 CNS. Further, the growth is 113% in the experiment with SF-295 CNS; 96.8% in the experiment on SF-539 CNS; 103% with UACC-257 melanoma; 109% in the experiment on M14 melanoma; 98.6% in the experiment on HCT-15 colon; 112% in the experiment on HT29 colon. Further, the growth in the experiment with SNB-75 CNS was 87.7%; with SNB-19 CNS it was 110%; in the experiment with U251 CNS, 100%; in the experiment on PC-3 prostate it was 97.3%; with SK-MEL-5 melanoma, 99.6%; with UACC-62 melanoma it was 107%. Further, the growth in the experiment with LOX IMVI melanoma and in the experiment with SK-MEL-28 melanoma was 106% throughout.
